Some test systems named below: SK-MEL-2 melanoma; EKVX NSCLC; SN12C renal; UO-31 renal; TK-10 renal; ACHN renal; CAKI-1 renal; CCRF-CEM leukemia; MOLT-4 leukemia; SR leukemia; RPMI-8226 leukemia; OVCAR-8 ovarian; OVCAR-5 ovarian; OVCAR-4 ovarian; SK-OV-3 ovarian; IGROV1 ovarian; OVCAR-3 ovarian; HS 578T breast; NCI/ADR-RES ovarian.
What all share (assay): NCI-60 one-dose screen, 48 h (100 = growth as untreated, 0 = no growth, -100 = all killed)
What all share (conditions): 10 µM unless noted

SMILES strings stand for the structures. The panel holds about 83,000 compounds, 20% with a hit somewhere; the sample as a whole holds those more often.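 Plates (96-well) were seeded with cells, treated with compound at one concentration, and incubated for 48 hours before percent growth was determined.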 Unmarked numbers belong to inactive results. Active and inactive are the calls of the source. The calls were made as follows: active = growth percent below 10; inactive = the rest.

Drawing on PubChem BioAssay (NCI), this text covers growth for 10 compounds.

For the compound `COC(=O)[C@]12CC[C@@H](C)[C@H](C)[C@@H]1C1=CC[C@@H]3[C@@]4(C)C(C=O)=C[C@@](C)(CO)C4=CC[C@@]3(C)[C@]1(C)CC2`, the growth in the assay with SK-MEL-2 melanoma was 52.4%; in the assay on EKVX NSCLC, 34.4%; with SN12C renal, 37.6%; in the assay on UO-31 renal, 27.8%; with TK-10 renal it was 54.4%; in the assay with ACHN renal, 17.1%. Besides, the growth in the assay with CAKI-1 renal is 42.8%; with CCRF-CEM leukemia, 18.7%; with MOLT-4 leukemia it was 8.61% (active); in the assay on SR leukemia it was 15.5%; with RPMI-8226 leukemia, 12.8%; in the assay on OVCAR-8 ovarian it was 32.2%. The growth in the assay on OVCAR-5 ovarian is 62.9%; in the assay on OVCAR-4 ovarian it was 31.7%; in the assay on SK-OV-3 ovarian, 76.3%; in the assay on IGROV1 ovarian, 45.4%; in the assay on OVCAR-3 ovarian, 24.3%; with HS 578T breast, 47.5%. The growth in the assay with NCI/ADR-RES ovarian is 31.9%.

As for `O=C(/C=C/C12c3ccccc3C(c3ccccc31)C1C(=O)NC(=O)C12)c1ccc(Cl)cc1` (configuration not stated), the growth was -7.61% (active) in the assay on SK-MEL-2 melanoma; 17.8% with EKVX NSCLC; -14.4% (active) in the assay on SN12C renal; -55.2% (active) in the assay with UO-31 renal; 12.6% with TK-10 renal; -44.8% (active) in the assay on ACHN renal. The growth is 33.6% in the assay with CAKI-1 renal; 11.5% with CCRF-CEM leukemia; 11.1% with MOLT-4 leukemia; 13.3% in the assay on SR leukemia; -10.1% (active) in the assay with RPMI-8226 leukemia; 16% in the assay with OVCAR-8 ovarian. Also, the growth in the assay with OVCAR-5 ovarian is -2.53% (active); in the assay with OVCAR-4 ovarian, 30.4%; in the assay on OVCAR-3 ovarian, -57.8% (active); in the assay on HS 578T breast, 11.6%; in the assay on NCI/ADR-RES ovarian, 4.42% (active).

In the case of `O=C(CCl)N1c2cccc3cccc(c23)N(C(=O)CCl)C1c1cn(-c2ccccc2)nc1-c1cccc([N+](=O)[O-])c1`, the growth with SK-MEL-2 melanoma was 111%; in the assay with EKVX NSCLC it was 102%; in the assay on SN12C renal, 93.5%; in the assay with UO-31 renal, 66.9%; with TK-10 renal it was 104%; in the assay on ACHN renal, 76.7%. Further, the growth in the assay on CAKI-1 renal is 92.5%; in the assay on CCRF-CEM leukemia it was 8.63% (active); in the assay with MOLT-4 leukemia, 34.7%; in the assay with SR leukemia, 17.8%; in the assay on RPMI-8226 leukemia it was -6.92% (active); in the assay on OVCAR-8 ovarian, 79.3%. Further, the growth in the assay with OVCAR-5 ovarian is 108%; in the assay on OVCAR-4 ovarian, 96%; with IGROV1 ovarian, 79.5%; with OVCAR-3 ovarian, 61.6%; in the assay with HS 578T breast, 98.6%; in the assay with NCI/ADR-RES ovarian it was 94.6%.

As to `N#Cc1c(NC(=O)c2ccc(Br)cc2)sc2c1CCCC2`, the growth with SK-MEL-2 melanoma is 37%; in the assay on EKVX NSCLC, 37%; with SN12C renal, 45.7%; in the assay on UO-31 renal it was 63%; in the assay with TK-10 renal, 72.7%; in the assay on ACHN renal, 47.6%. The growth was 54.3% in the assay on CAKI-1 renal; 20.4% in the assay with CCRF-CEM leukemia; 32.5% in the assay on MOLT-4 leukemia; 50.2% in the assay with SR leukemia; 33.3% with RPMI-8226 leukemia; 64.6% in the assay with OVCAR-8 ovarian. In addition, the growth in the assay with OVCAR-5 ovarian was 55.7%; with OVCAR-4 ovarian, 69.6%; with OVCAR-3 ovarian, 16.8%; with NCI/ADR-RES ovarian, 16.6%.

`CNC=O`: the growth is 110% in the assay on SK-MEL-2 melanoma; 156% in the assay on EKVX NSCLC; 99.8% with SN12C renal; 89.5% in the assay with UO-31 renal; 101% in the assay on TK-10 renal; 110% in the assay with ACHN renal. The growth with CAKI-1 renal is 99.6%; in the assay on CCRF-CEM leukemia, 103%; in the assay with MOLT-4 leukemia it was 106%; in the assay on SR leukemia, 92.4%; with RPMI-8226 leukemia it was 103%; in the assay with OVCAR-5 ovarian, 87.7%. Further, the growth is 115% in the assay on OVCAR-4 ovarian; 105% in the assay on SK-OV-3 ovarian; 95% with IGROV1 ovarian; 109% with OVCAR-3 ovarian; 2.14% (active) with HS 578T breast; 59.5% with NCI/ADR-RES ovarian.

In the case of `COc1ccccc1C(=O)NC(=S)Nc1ccc(-c2nc3ccccc3[nH]2)cc1`, the growth with SK-MEL-2 melanoma was 109%; with EKVX NSCLC it was 91.1%; in the assay with SN12C renal, 46%; in the assay with UO-31 renal, 28.5%; with TK-10 renal, 59.6%; in the assay with ACHN renal, 71.4%. For the same compound, the growth in the assay on CAKI-1 renal was 105%; with CCRF-CEM leukemia it was 80.8%; in the assay with MOLT-4 leukemia, 91.9%; in the assay with SR leukemia, 13.6%; with RPMI-8226 leukemia it was 57.1%; in the assay on OVCAR-8 ovarian it was 53.1%. In addition, the growth is 90.5% in the assay on OVCAR-5 ovarian; -60.7% (active) in the assay with OVCAR-4 ovarian; 69% in the assay with IGROV1 ovarian; -36% (active) in the assay with OVCAR-3 ovarian; 36.5% in the assay on HS 578T breast; 38.7% with NCI/ADR-RES ovarian.

For the compound `Cc1c(C)c2c(c(C)c1NC(=O)/C=C\C(=O)O)CCC(C)(CCCC(C)CCCC(C)CCCC(C)C)O2` (configuration not stated), the growth is 27% in the assay with SK-MEL-2 melanoma; 74.3% in the assay on EKVX NSCLC; 50.6% in the assay with SN12C renal; 37.2% with UO-31 renal; 43.6% in the assay with TK-10 renal; 45.5% with ACHN renal. Further, the growth with CAKI-1 renal was 46.8%; in the assay on CCRF-CEM leukemia, 13.6%; with MOLT-4 leukemia, 33.9%; in the assay on SR leukemia it was 9.98% (active); in the assay with RPMI-8226 leukemia, 30.6%; in the assay on OVCAR-8 ovarian it was 35.9%. Moreover, the growth in the assay with OVCAR-5 ovarian is 87.6%; in the assay on OVCAR-4 ovarian, 39.4%; in the assay with SK-OV-3 ovarian it was 54.6%; in the assay with IGROV1 ovarian, 56.8%; in the assay with OVCAR-3 ovarian, 43.2%; in the assay with HS 578T breast, 57.4%. For the same compound, the growth with NCI/ADR-RES ovarian was 43.1%.

Turning to `CCOc1ccc(-c2nc3ccc(-c4nc5ccc(N6CCN(C)CC6)cc5[nH]4)cc3[nH]2)cc1OCC`, the growth with SK-MEL-2 melanoma is -17.5% (active); in the assay on EKVX NSCLC it was 50.2%; in the assay on SN12C renal, 20.8%; with UO-31 renal, 98.6%; in the assay on TK-10 renal it was 91%; in the assay on ACHN renal, 81.9%. Also, the growth in the assay on CAKI-1 renal was 40.8%; in the assay on CCRF-CEM leukemia it was 11.3%; with MOLT-4 leukemia, 9.04% (active); in the assay with SR leukemia it was 8.73% (active); in the assay on RPMI-8226 leukemia, 45.8%; with OVCAR-8 ovarian it was 14.8%. The growth in the assay on OVCAR-5 ovarian was 44.4%; in the assay with OVCAR-4 ovarian, 7.29% (active); with IGROV1 ovarian, 50.5%; in the assay on OVCAR-3 ovarian, -13.3% (active); with HS 578T breast it was 11.1%; in the assay with NCI/ADR-RES ovarian, 104%.

For the compound `O=C1Nc2ccccc2/C1=N/N=C/c1c[nH]c2ccccc12`, the growth was 55.5% in the assay on SK-MEL-2 melanoma; 21.8% with EKVX NSCLC; 73.8% in the assay on SN12C renal; 26.4% in the assay with UO-31 renal; 78.4% in the assay on TK-10 renal; 48.3% with ACHN renal. For the same compound, the growth in the assay with CAKI-1 renal was 17.8%; in the assay on CCRF-CEM leukemia, 83.3%; with MOLT-4 leukemia it was 71.8%; in the assay with SR leukemia it was 67%; in the assay on OVCAR-8 ovarian, 70.4%; in the assay with OVCAR-5 ovarian, 81.6%. For the same compound, the growth is 59.9% in the assay on OVCAR-4 ovarian; 35.7% with IGROV1 ovarian; 69.5% in the assay on OVCAR-3 ovarian; 15% in the assay on HS 578T breast; 91% in the assay on NCI/ADR-RES ovarian.

For `C=CCOc1cccc(/C=C2\SC(=Nc3ccc(O)cc3)NC2=O)c1`, the growth in the assay on SK-MEL-2 melanoma is 40.6%; in the assay with EKVX NSCLC, 28.8%; in the assay on SN12C renal, 14.9%; in the assay with UO-31 renal it was 20.7%; in the assay with TK-10 renal it was 67.7%; in the assay on ACHN renal, 24.3%. Further, the growth with CAKI-1 renal is 24.4%; in the assay on CCRF-CEM leukemia, 4.85% (active); in the assay on MOLT-4 leukemia, 13.4%; with SR leukemia, 17.1%; in the assay with RPMI-8226 leukemia, -14.4% (active); in the assay on OVCAR-8 ovarian, 27.4%. Besides, the growth was 27.9% in the assay with OVCAR-5 ovarian; 32% with OVCAR-4 ovarian; 20.3% in the assay on IGROV1 ovarian; 18% in the assay with HS 578T breast; 7.2% (active) in the assay with NCI/ADR-RES ovarian.
